# Measurements taken from PubChem BioAssay (NCI).
# Compounds without any hit were thinned out: in the full panel of roughly 83,000, 20% have a hit.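 Negative percent growth values reflect cell death: -40 means 40% of the cells present at the start died, and -100 means all died.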 A number with no mark means an inactive call. Active and inactive are the calls of the source. The calls were made as follows: active = growth percent below 10; inactive = the rest.
# Assays:
# Test in all cases: NCI-60 one-dose screen, 48 h (100 = growth as untreated, 0 = no growth, -100 = all killed)
# Conditions in all cases: 10 µM unless noted
# SK-MEL-2 melanoma = system: SK-MEL-2 melanoma
# EKVX NSCLC = system: EKVX NSCLC
# SN12C renal = system: SN12C renal
# UO-31 renal = system: UO-31 renal
# TK-10 renal = system: TK-10 renal
# ACHN renal = system: ACHN renal
# CAKI-1 renal = system: CAKI-1 renal
# A498 renal = system: A498 renal
# CCRF-CEM leukemia = system: CCRF-CEM leukemia
# SR leukemia = system: SR leukemia
# RPMI-8226 leukemia = system: RPMI-8226 leukemia
# OVCAR-8 ovarian = system: OVCAR-8 ovarian
# OVCAR-5 ovarian = system: OVCAR-5 ovarian
# OVCAR-4 ovarian = system: OVCAR-4 ovarian
# SK-OV-3 ovarian = system: SK-OV-3 ovarian
# IGROV1 ovarian = system: IGROV1 ovarian
# HS 578T breast = system: HS 578T breast
# NCI/ADR-RES ovarian = system: NCI/ADR-RES ovarian
# MOLT-4 leukemia = system: MOLT-4 leukemia
# OVCAR-3 ovarian = system: OVCAR-3 ovarian
SMILES,growth (SK-MEL-2 melanoma),growth (EKVX NSCLC),growth (SN12C renal),growth (UO-31 renal),growth (TK-10 renal),growth (ACHN renal),growth (CAKI-1 renal),growth (A498 renal),growth (CCRF-CEM leukemia),growth (SR leukemia),growth (RPMI-8226 leukemia),growth (OVCAR-8 ovarian),growth (OVCAR-5 ovarian),growth (OVCAR-4 ovarian),growth (SK-OV-3 ovarian),growth (IGROV1 ovarian),growth (HS 578T breast),growth (NCI/ADR-RES ovarian),growth (MOLT-4 leukemia),growth (OVCAR-3 ovarian)
N#Cc1c(-c2cccs2)cc(-c2cnccn2)nc1SCC(=O)N/N=C/c1ccncc1,121%,99%,110%,88.4%,128%,109%,95.9%,116%,103%,93.6%,103%,103%,114%,111%,109%,104%,109%,108%,,
Cc1ccc(NC2=C(Cl)C(=O)c3nc(C)ccc3C2=O)c(C)c1,4.04% (active),49.1%,-69.1% (active),-13% (active),126%,-24.7% (active),85.5%,60.5%,1.19% (active),10.3%,-10.4% (active),28.3%,-1.15% (active),-96.5% (active),117%,-58.8% (active),6.94% (active),4.37% (active),1.38% (active),
NS(=O)(=O)c1ccc(Nc2nc(N/N=C/C=C/c3ccccc3)nc(Nc3ccccc3)n2)cc1,45%,71.3%,48.1%,39.6%,86.8%,38.5%,46.1%,40.2%,24.8%,14.9%,28.5%,50%,99.2%,49.6%,78.3%,36.8%,39.7%,91.1%,12.3%,
COc1ccc2c(c1)c(-c1nc(N)nnc1-c1c[nH]c3ccccc13)cn2C,52.6%,43.9%,53.6%,50.9%,92.8%,44.7%,31.1%,4.9% (active),28.7%,14.8%,41.8%,51.3%,72.2%,66.4%,63%,30.5%,35.3%,49.8%,,19.7%
CCOC(=O)c1c(NC(=O)c2cccc(C(F)(F)F)c2)sc2c3c(ccc12)OCN(C)C3,98.8%,36.9%,-66.2% (active),31.8%,126%,-91.9% (active),44.8%,84.3%,-39.5% (active),-41.7% (active),-47.6% (active),-41.6% (active),-14% (active),-44.2% (active),75.7%,-78.7% (active),38.4%,-54.3% (active),,-44.7% (active)
Cn1ncc2ncc(-c3ccc4ncc(C#N)c(N5CCc6cc(F)c(Cl)cc65)c4c3)cc21,47.6%,11.3%,30.3%,3.14% (active),63.2%,17%,13.6%,2.55% (active),28.4%,22.3%,35.8%,38.8%,47%,26.1%,15%,-9.7% (active),-1.2% (active),39.3%,12.6%,
CN(C)CC(=O)Nc1nc(-c2cccc(NS(=O)(=O)c3cccc4c(N(C)C)cccc34)c2)cs1,94.1%,68.9%,75.3%,70.4%,107%,88.2%,78.8%,101%,83.7%,74.9%,60.6%,82.6%,105%,87.1%,107%,90.7%,90.6%,76.8%,80.4%,
COc1ccc(C(C)=C(c2ccc(OCCN(C)C)cc2)c2ccc(OCCN(C)C)cc2)cc1,-70.3% (active),13.5%,0.111% (active),-59.4% (active),-56.1% (active),-46% (active),-69.1% (active),-38.9% (active),-23.6% (active),-46.5% (active),-48.5% (active),-2.55% (active),-5.23% (active),-35.4% (active),-5.19% (active),-24.6% (active),-46.7% (active),0.85% (active),,-46.2% (active)
Cc1ccc(NC(=O)Nc2nc3ccc([N+](=O)[O-])cc3s2)cc1,-15.2% (active),4.01% (active),3.41% (active),6.85% (active),4.02% (active),1.63% (active),,-34.8% (active),14.2%,20.3%,2.09% (active),12.8%,10.3%,-6.09% (active),-12.4% (active),16.8%,15.2%,2.65% (active),17.2%,
NNc1nnc2nc(Nc3ccccc3)nc(Nc3ccc(S(N)(=O)=O)cc3)n12,111%,99.4%,98.8%,82.2%,106%,106%,,102%,92.5%,93.3%,99.4%,107%,103%,112%,113%,98.3%,99.6%,99.6%,105%,110%
COc1ccc(/C(=N\NC(N)=S)c2ccc(Cl)cc2)cc1OC,-23.8% (active),50.8%,29%,34.5%,83.3%,42.3%,,-4.86% (active),25.6%,29.3%,45.6%,37.8%,51.2%,60.6%,18.3%,30.3%,3.4% (active),7.07% (active),29.5%,
O=C(Nc1ccc(Cl)c(C(F)(F)F)c1)Nc1ccc2oc(=O)ccc2c1,71.2%,35.2%,31.9%,31.3%,70.4%,10.2%,36.1%,33%,25.5%,45.6%,-1.56% (active),43.4%,75.6%,43.3%,81%,30.7%,83.1%,19.6%,,
O=S(=O)(NCCCNc1nccc(-c2[nH]c(-c3ccccc3)nc2-c2ccc(F)c(O)c2)n1)c1cccc(F)c1,39.2%,99.8%,99.1%,139%,134%,93.2%,,93.5%,37%,36.7%,45%,82%,147%,108%,113%,105%,101%,103%,44.3%,123%
O=C(/C=C/c1ccc(F)cc1)Nc1cccc2cccnc12,107%,91.4%,101%,84.1%,147%,105%,,114%,105%,103%,94.2%,106%,104%,93.3%,90.2%,71.8%,112%,102%,105%,
Cc1ccc(-c2nc(SCC(=O)c3ccccc3)nc(Nc3ccc(S(N)(=O)=O)cc3)c2C#N)cc1,95.7%,99.8%,63%,74.9%,67.5%,89.7%,,104%,82%,56.9%,65.4%,34.6%,97.3%,24.3%,107%,86.3%,-0.186% (active),81.7%,86.5%,
